HT1080NT lethal: kills 2HG-producing HT-1080-NT fibrosarcoma cells; HT-1080-NT fibrosarcoma viability, CellTiter-Glo ATP luminescence, 48 h; Potency, µM (titrated, usually from 46.1 µM), actives largely listed as cytotoxic; 360,000 compounds, 1.6% hits;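 also: NT is the 2HG producing partner of a matched IDH1 knockdown line; nearly all actives have a fitted effect of over 55% in size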
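Viability by CellTiter-Glo luminescence after 48 h compound exposure at 37C of HT-1080-NT cells (750/well, RPMI, 5% FBS). % activity scaled between DMSO wells and medium-only wells, then curve-fitted and categorized by curve class.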
TDP1 cell CPT: growth inhibition of DT40 Tdp1-/-;hTDP1 cells with camptothecin (screen for TDP1 inhibitors). Potency, µM (titrated, usually from 46.2 µM), usual class: inhibitors. 420,000 compounds, 12% hits. chicken DT40 Tdp1-/-;hTDP1 cells + 20 nM CPT, ATP luminescence, 48 h; also: nearly all actives have a fitted effect of over 55% in size
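Cell growth measured by CellTiter-Glo luminescence after a minimum 48 h, 37 C compound exposure with 20 nM CPT in Tdp1-knockout DT40 cells stably expressing hTDP1, seeded 400/well; qHTS titration format.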
DT40 TDP1 no CPT: qHTS for Inhibitors of human tyrosyl-DNA phosphodiesterase 1 (TDP1): qHTS in cells in absence of CPT | DT40 Tdp1-/- hTDP1 cells, no CPT, ATP luminescence, 48 h | Potency, µM (top dose mostly 46.2 µM), actives largely listed as inhibitors | 420,000 compounds, 15% hits | AID 686978, 2013; also: nearly all actives have a fitted effect of over 55% in size
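Camptothecin absent (DMSO only). Human TDP1-complemented DT40 knockout cells, 400 cells/well, 37 °C for minimum 48 hr; ATP measured via CellTiter-Glo, 30 min dark incubation, luminescence.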
HT1080 IDH1KD tx: kills HT-1080 cells with IDH1 knockdown; 360,000 compounds, 2% hits; Potency, µM (highest dose often 46.1 µM), usual class: cytotoxic; HT-1080 IDH1 knockdown viability, ATP luminescence, 48 h
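Assay cells: HT-1080 with IDH1 knockdown, 750 per well, RPMI/5% FBS. Exposure: 48 h at 37 °C following 2 h pre-incubation. Read: CellTiter-Glo luminescence; fitted concentration-response, curve class assigned.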
KB-3-1 cytotox: KB-3-1 parental cell cytotoxicity; KB-3-1 viability, CellTiter-Glo ATP luminescence, 72 h; Potency, µM (top dose mostly 46.1 µM), hits mostly cytotoxic; 400,000 compounds, 1.4% hits; also: nearly all actives have a fitted effect of over 60% in size
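Cytotoxicity in the drug-sensitive parental line KB-3-1 was scored as loss of CellTiter-Glo luminescence following 72 h incubation with compound. Values come from curve fitting of normalized concentration-response data.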
KB-V1 cytotox: KB-V1 MDR subline cytotoxicity. 400,000 compounds, 3.4% hits. Potency, µM (series often up to 46.1 µM), hits mostly cytotoxic. KB-V1 MDR cells viability, CellTiter-Glo, 72 h. AID 1347076; also: nearly all actives have a fitted effect of over 60% in size
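KB-V1 cells (P-gp-expressing MDR subline of KB-3-1) in phenol-red-free DMEM with 10% FBS were exposed to library compounds over a concentration series for 72 h at 37 degrees C. Viability read by CellTiter-Glo luminescence; concentration-effect curves fitted after normalization.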
A number is an active result; 0 = inactive; ? = inconclusive; - = not tested or not shown; [ ] = remark or other dose. Rows were chosen to be rich in hits. Some 19% of all compounds tested hit in one or more screens of this group. Calls follow the shape of the dose curve; as a rule, active = well fitted curve in the direction sought with a large enough effect; inconclusive = small, poorly fitted or top-dose-only effect, or another doubt; inactive = no such curve, though single readings can be large; an effect the other way counts as inactive or inconclusive.

SMILES	HT1080NT lethal	TDP1 cell CPT	DT40 TDP1 no CPT	HT1080 IDH1KD tx	KB-3-1 cytotox	KB-V1 cytotox
Cc1noc2ncnc(N3CCN(c4cccc(Cl)c4)CC3)c12	0	16µM	9.2µM	0	?	0
C/C(CCc1ccc2c(c1)OCO2)=N\N=C1\NC(=O)CC(C(=O)Nc2ccccc2F)S1 (configuration not stated)	0	0	0	0	0	0
Cn1c(=O)[nH]c(=O)c2c1nc(N1CCCCCC1)n2CCSc1nc2ccccc2[nH]1	0	0	0	0	0	0
Cc1cc(-c2cccnc2)c(C#N)c(SCc2cccc(F)c2)n1	0	0	0	?	0	12µM
Cc1ccc(C)c(NC(=O)Cn2cc(C(=O)c3cccs3)c3ccccc32)c1	-	18µM	21µM	-	0	0
C=CCNc1oc(-c2ccc(OC)cc2)nc1C#N	0[9.24 µM]	16µM	?	0	0	0
Oc1ccc(O)cc1	-	21µM	?	-	-	-
COc1ccc(OC)c(C(Cc2ccnc3ccccc23)Cc2ccnc3ccccc23)c1	-	13µM	13µM	-	0	0
O=C(Nc1ccc(F)c(Cl)c1)N1CC=C(c2c[nH]c3ccccc23)CC1	-	23.1µM	16.4µM	-	0	0
CCN(CC)c1cc(C)c2ccccc2n1	0	0	0	0	0	0
CCc1c(C)nc2ncnn2c1Nc1ccc(C)c(C)c1	0	23µM	?	0	0	?
Cc1ccc(S(=O)(=O)NCc2ccccc2NS(=O)(=O)c2ccc(C)cc2)cc1	0	?	?	0	0	?
Cc1oc(-c2ccoc2)nc1CN(Cc1ccccc1)CC1CC1	0	0	0	0	0	0
O=C(CN1C(=O)COc2ccccc21)NCCc1ccc(Cl)cc1	-	0	0	-	-	-
CCC(C)[C@H](NC(=O)NCc1ccc(Cl)cc1)C(=O)OC (some centres not stated)	0	0	0	0	0	20.6µM
COc1ccc(S(=O)(=O)NC(=O)C2(C)CCN2C(=O)Cc2cc(F)ccc2F)cc1 (configuration not stated)	0	0	0	0	0	0
CCN(C[C@H]1N[C@@](Cc2ccccc2)(C(=O)OC)[C@H]2C(=O)N(Cc3ccccc3)C(=O)[C@@H]12)C(=O)COc1ccccc1	0	21µM	18µM	0	0	0
O=C1c2ccccc2[C@@H]2C[C@H]3O[C@H]3CCN12	0	0	0	0	0	?
N#C/C(=C(/O)C(Cl)c1ccccc1)c1nc2ccccc2s1 (configuration not stated)	0	6.5µM	13µM	0	?	0
CN(CC(=O)NC(=O)NCc1ccccc1)Cc1ccc(Cl)cc1	0	0	0	0	0	0
CC1=C(C(=O)OCc2ccccc2)C(c2ccc(C)cc2)NC(=O)N1 (configuration not stated)	0	0	?	0	0	0
CCOc1ccc(NS(=O)(=O)c2ccc(C(=O)N3CCN(c4ncccn4)CC3)cc2)cc1	0	9.2µM	8.2µM	?	?	?
COc1ncc2nc(-c3ccccc3)c(=O)n(CCc3ccccc3)c2n1	-	0	0	-	-	-
COc1ccc(NS(=O)(=O)c2cccc3ccccc23)cc1	0	?	?	?	?	?
CCOC(=O)c1c(C)oc2nc(C)nc(N3CCN(c4cccc(C)c4C)CC3)c12	-	21µM	18µM	-	0	0
SMILES	HT1080NT lethal	TDP1 cell CPT	DT40 TDP1 no CPT	HT1080 IDH1KD tx	KB-3-1 cytotox	KB-V1 cytotox
O=C1NC(=S)S/C1=C\c1cc2ccccc2nc1N1CCCCC1	0	21µM	21µM	0	?	0
O=C(CCNc1ccc(F)c(Cl)c1)c1ccco1	?	3.66µM	6.51µM	?	0	0
Cc1nn(C)c(Cl)c1CN1CCCC(C(=O)Nc2cccc(-n3cccn3)c2)C1 (configuration not stated)	0	12µM	?	0	0	?
Cn1c(=O)c2c(-c3ccc(Br)cc3)n(CCc3ccccc3)cc2n(C)c1=O	-	15µM	?	-	0	0
C/C(=N\OCC(=O)N/N=C/c1ccccc1O)c1cccs1	?	4.11µM	4.61µM	?	?	0
CCOC(=O)c1c(C)c(-c2ccccc2)n(CC(=O)NCc2cccc(OC)c2)c1C	-	?	?	-	0	0
Cc1ccc(SCCNC(=O)CN(c2ccccc2)S(=O)(=O)N(C)C)cc1	-	0	?	-	0	0
Cc1nc2sc3c(c2c(=N)n1N)CC(C)(C)OC3	0	0	0	0	?	0
COCCCNC(=O)Cn1c(=O)n(-c2cccc(C)c2)c(=O)c2c1c1cc(C)ccc1n2C	-	0	?	-	-	-
O=C1c2cccc3cc([N+](=O)[O-])cc(c23)C(=O)N1CC1CCCO1 (configuration not stated)	0	7.3µM	6.5µM	0	?	0
Cc1ccc(-c2nc(C#N)c(NCc3ccco3)o2)cc1	0	0	?	0	0	0
COc1ccccc1N1CCN(c2ccc(=O)n(CC(=O)Nc3cc(F)ccc3C)n2)CC1	-	15µM	23µM	-	0	0
COc1cccc(C(=O)NNC(=O)c2ccccc2)c1	0	0	0	0	0	0
CCCC(=O)Nc1cc(C(=O)NCc2ccccc2)ccc1S(=O)(=O)c1ccc(Cl)cc1	-	21µM	21µM	-	0	0
O=C(C1CCCN(S(=O)(=O)c2cccc3nsnc23)C1)N1CCc2ccccc21 (configuration not stated)	0	?	23µM	0	0	0
CCOc1ccc(CNC(=O)C2CCCN(c3nc4c(C)cc(C)cc4s3)C2)cc1 (configuration not stated)	-	18µM	?	-	0	0
CN(c1ccc(S(=O)(=O)N2CCOCC2)cn1)C1CCCCC1	0	0	23µM	0	0	0
COc1ccc(-c2csc(NC(=O)CCS(=O)(=O)c3ccccc3)n2)c(OC)c1	?	?	8.2µM	?	?	?
CN(C)CCN(C(=O)c1ccc2ccccc2c1)c1nc2cc3c(cc2s1)OCCO3	0	?	?	0	0	0
